# Screen size: about 5,500 compounds; about 2,000 (36%) were called active. Another 18% or so got no clear call; they are omitted. The list shows a part of the results. Values without a mark were called inactive. Rule as the data show it: active = normalized growth mostly below about 0.91 (no sharp cut-off); inconclusive = no clear call, values can overlap the other calls; inactive = mostly above about 0.92.
# Assay: chemical genetic growth profiling, strain panel (AID 1159580);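 also: tested at 20 µM; growth read once vehicle control cultures reached saturation at 30 °C; 1 = growth at the plate median or of vehicle wells; lower values mean less growth of the strain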
# Conditions: S. cerevisiae deletion strains, growth OD
# [1] = locus YDR150W, strain NUM1, stronger effect = lower value
# [2] = locus YGR078C, strain PAC10, stronger effect = lower value
# [3] = locus YNL153C, strain GIM3, stronger effect = lower value
# [4] = locus YDL101C, strain DUN1, stronger effect = lower value
# [5] = locus YHR030C, strain SLT2, stronger effect = lower value
# [6] = locus YAR019C, strain CDC15, stronger effect = lower value
# [7] = locus YBL105C, strain PKC1, stronger effect = lower value
# [8] = locus YBR135W, strain CKS1, stronger effect = lower value
# [9] = locus YBR136W, strain MEC1, stronger effect = lower value
# [10] = locus YBR160W, strain CDC28, stronger effect = lower value
# [11] = locus YDL017W, strain CDC7, stronger effect = lower value
# [12] = locus YDL028C, strain MPS1, stronger effect = lower value
# [13] = locus YDL108W, strain KIN28, stronger effect = lower value
# [14] = locus YDL132W, strain cdc53, stronger effect = lower value
# [15] = locus YDL214C, strain PRR2, stronger effect = lower value
# [16] = locus YDR052C, strain DBF4, stronger effect = lower value
# [17] = locus YDR054C, strain cdc34, stronger effect = lower value
# [18] = locus YDR226W, strain ADK1, stronger effect = lower value
# [19] = locus YDR477W, strain SNF1, stronger effect = lower value
# [20] = locus YER123W, strain YCK3, stronger effect = lower value
# [21] = locus YER133W, strain GLC7, stronger effect = lower value
# [22] = locus YFL009W, strain cdc4, stronger effect = lower value
# [23] = locus YFL029C, strain CAK1, stronger effect = lower value
# [24] = locus YFR003C, strain YPI1, stronger effect = lower value
# [25] = locus YFR019W, strain FAB1, stronger effect = lower value
# [26] = locus YFR028C, strain CDC14, stronger effect = lower value
# [27] = locus YGR040W, strain KSS1, stronger effect = lower value
# [28] = locus YGR052W, strain FMP48, stronger effect = lower value
# [29] = locus YGR092W, strain DBF2, stronger effect = lower value
# [30] = locus YHR079C, strain IRE1, stronger effect = lower value
# [31] = locus YHR082C, strain KSP1, stronger effect = lower value
# [32] = locus YHR205W, strain SCH9, stronger effect = lower value
# [33] = locus YIL147C, strain SLN1, stronger effect = lower value
# [34] = locus YJL095W, strain BCK1, stronger effect = lower value
# [35] = locus YJL128C, strain PBS2, stronger effect = lower value
# [36] = locus YJL157C, strain FAR1, stronger effect = lower value
# [37] = locus YJR016C, strain ILV3, stronger effect = lower value
# [38] = locus YJR066W, strain TOR1 (second series), stronger effect = lower value
# [39] = locus YJR066W, strain TOR1, stronger effect = lower value
# [40] = locus YKL048C, strain ELM1, stronger effect = lower value
# [41] = locus YKL067W, strain YNK1, stronger effect = lower value
# [42] = locus YKL101W, strain HSL1, stronger effect = lower value
# [43] = locus YKL193C, strain SDS22, stronger effect = lower value
# [44] = locus YKL203C, strain TOR2, stronger effect = lower value
# [45] = locus YLR113W, strain HOG1, stronger effect = lower value
# [46] = locus YLR133W, strain CKI1, stronger effect = lower value
# [47] = locus YLR403W, strain SFP1, stronger effect = lower value
# [48] = locus YML070W, strain DAK1, stronger effect = lower value
# [49] = locus YMR001C, strain CDC5, stronger effect = lower value
# [50] = locus YMR205C, strain PFK2 (second series), stronger effect = lower value
# [51] = locus YMR277W, strain FCP1, stronger effect = lower value
# [52] = locus YNL006W, strain LST8, stronger effect = lower value
# [53] = locus YNL020C, strain ARK1, stronger effect = lower value
# [54] = locus YNL161W, strain CBK1, stronger effect = lower value
# [55] = locus YNL183C, strain NPR1, stronger effect = lower value
# [56] = locus YNL207W, strain RIO2, stronger effect = lower value
# [57] = locus YNL222W, strain SSU72, stronger effect = lower value
# [58] = locus YNL307C, strain MCK1 (second series), stronger effect = lower value
# [59] = locus YOL078W, strain AVO1, stronger effect = lower value
# [60] = locus YOL136C, strain PFK27, stronger effect = lower value
# [61] = locus YOR061W, strain CKA2, stronger effect = lower value
# [62] = locus YOR329C, strain SCD5, stronger effect = lower value
# [63] = locus YPL031C, strain PHO85, stronger effect = lower value
# [64] = locus YPL153C, strain RAD53, stronger effect = lower value
# [65] = locus YPL204W, strain HRR25, stronger effect = lower value
# [66] = locus YPL209C, strain IPL1, stronger effect = lower value
# [67] = locus YPL256C, strain CLN2, stronger effect = lower value
# [68] = locus YPR025C, strain CCL1, stronger effect = lower value
# [69] = locus YPR106W, strain ISR1, stronger effect = lower value
# [70] = locus YPR111W, strain DBF20, stronger effect = lower value
# [71] = strain NNK1, stronger effect = lower value
# [72] = strain TSCII, stronger effect = lower value
compound,measurement,setting,value
C[C@]12N[C@H](Cc3ccccc31)c1ccccc12,normalized growth,"locus YAL040C, strain CLN3, stronger effect = lower value",1.04
same,normalized growth,"locus YCL061C, strain MRC1 (second series), stronger effect = lower value",0.988
same,normalized growth,[1],1
same,normalized growth,"locus YDR363W, strain ESC2, stronger effect = lower value",0.953
same,normalized growth,"locus YER002W, strain NOP16, stronger effect = lower value",0.964
same,normalized growth,[2],0.973
same,normalized growth,"locus YMR307W, strain GAS1, stronger effect = lower value",1
same,normalized growth,"locus YNL128W, strain TEP1, stronger effect = lower value",0.992
same,normalized growth,[3],0.978
same,normalized growth,"locus YNL175C, strain NOP13, stronger effect = lower value",0.98
same,normalized growth,"locus YNL197C, strain WHI3, stronger effect = lower value",0.957
same,normalized growth,"locus YNL224C, strain SQS1, stronger effect = lower value",0.979
same,normalized growth,"locus YOR083W, strain WHI5 (second series), stronger effect = lower value",0.995
N#Cc1cccc(Cn2c(=O)oc3ccccc32)c1,normalized growth,"locus YAL013W, strain DEP1, stronger effect = lower value",0.988
same,normalized growth,"locus YBR229C, strain ROT2, stronger effect = lower value",0.991
same,normalized growth,[4],0.977
same,normalized growth,[1],0.998
same,normalized growth,"locus YEL061C, strain CIN8, stronger effect = lower value",0.989
same,normalized growth,[2],1
same,normalized growth,"locus YGR229C, strain SMI1, stronger effect = lower value",0.985
same,normalized growth,[5],0.907
same,normalized growth,"locus YHR087W, strain rtc3, stronger effect = lower value",0.988
same,normalized growth,"locus YJL187C, strain SWE1, stronger effect = lower value",0.996
same,normalized growth,"locus YJR043C, strain POL32, stronger effect = lower value",1
same,normalized growth,"locus YJR075W, strain HOC1, stronger effect = lower value",0.986
same,normalized growth,"locus YKL190W, strain CNB1, stronger effect = lower value",1
same,normalized growth,"locus YLR039C, strain RIC1, stronger effect = lower value",1.04
same,normalized growth,"locus YLR058C, strain SHM2 (second series), stronger effect = lower value",0.998
same,normalized growth,"locus YLR085C, strain ARP6, stronger effect = lower value",1.11
same,normalized growth,"locus YLR262C, strain YPT6, stronger effect = lower value",1.01
same,normalized growth,"locus YML094W, strain GIM5, stronger effect = lower value",0.972
same,normalized growth,"locus YMR219W, strain ESC1, stronger effect = lower value",0.993
same,normalized growth,"locus YMR263W, strain SAP30, stronger effect = lower value",0.995
same,normalized growth,[3],0.998
same,normalized growth,"locus YNL298W, strain CLA4 (second series), stronger effect = lower value",0.996
same,normalized growth,"locus YNL322C, strain KRE1, stronger effect = lower value",0.984
same,normalized growth,"locus YNR030W, strain Alg12, stronger effect = lower value",0.977
same,normalized growth,"locus YOL006C, strain TOP1, stronger effect = lower value",1.04
same,normalized growth,"locus YPL055C, strain LGE1, stronger effect = lower value",1.01
same,normalized growth,"locus YPL241C, strain CIN2, stronger effect = lower value",1.06
same,normalized growth,"locus YPR135W, strain CTF4, stronger effect = lower value",1
O=C(CCn1c(=O)oc2ccccc21)Sc1ccc(Cl)cc1Cl,normalized growth,[6],0.894
same,normalized growth,[7],0.935
same,normalized growth,[8],0.914
same,normalized growth,[9],0.913
same,normalized growth,[10],0.895 (active)
same,normalized growth,[11],0.942
same,normalized growth,[12],0.884 (active)
same,normalized growth,[4],0.971
same,normalized growth,[13],0.897
same,normalized growth,[14],0.9
same,normalized growth,[15],0.359 (active)
same,normalized growth,[16],0.936
same,normalized growth,[17],0.748 (active)
same,normalized growth,[18],0.899
same,normalized growth,[19],0.222 (active)
same,normalized growth,[20],0.278 (active)
same,normalized growth,[21],0.435 (active)
same,normalized growth,[22],0.905
same,normalized growth,[23],0.878
same,normalized growth,[24],0.917
same,normalized growth,[25],0.311 (active)
same,normalized growth,[26],0.914
same,normalized growth,[27],0.289 (active)
same,normalized growth,[28],0.306 (active)
same,normalized growth,[29],0.164 (active)
same,normalized growth,[5],0.149 (active)
same,normalized growth,[30],0.253 (active)
same,normalized growth,[31],0.281 (active)
same,normalized growth,[32],0.286 (active)
same,normalized growth,[33],0.92
same,normalized growth,[34],0.229 (active)
same,normalized growth,[35],0.907
same,normalized growth,[36],0.503 (active)
same,normalized growth,[37],0.915
same,normalized growth,[38],0.197 (active)
same,normalized growth,[39],0.227 (active)
same,normalized growth,[40],0.745 (active)
same,normalized growth,[41],0.597 (active)
same,normalized growth,[42],0.433 (active)
same,normalized growth,[43],0.903
same,normalized growth,[44],0.348 (active)
same,normalized growth,[45],0.221 (active)
same,normalized growth,[46],0.387 (active)
same,normalized growth,[47],0.205 (active)
same,normalized growth,[48],0.519 (active)
same,normalized growth,[49],0.911
same,normalized growth,[50],0.662 (active)
same,normalized growth,[51],0.873 (active)
same,normalized growth,[52],0.91
same,normalized growth,[53],0.383 (active)
same,normalized growth,[54],0.923
same,normalized growth,[55],0.249 (active)
same,normalized growth,[56],0.908
same,normalized growth,[57],0.892
same,normalized growth,[58],0.196 (active)
same,normalized growth,[59],0.918
same,normalized growth,[60],0.45 (active)
same,normalized growth,[61],0.334 (active)
same,normalized growth,"locus YOR231W, strain MKK1, stronger effect = lower value",0.251 (active)
same,normalized growth,[62],0.936
same,normalized growth,[63],0.342 (active)
same,normalized growth,[64],0.216 (active)
same,normalized growth,[65],0.402 (active)
same,normalized growth,[66],0.922
same,normalized growth,[67],0.255 (active)
same,normalized growth,[68],0.923
same,normalized growth,[69],0.944
same,normalized growth,[70],0.92
same,normalized growth,[71],0.935
same,normalized growth,[72],0.898
O=C(CCn1c(=O)oc2ccccc21)Sc1ccc(C(F)(F)F)cc1,normalized growth,[6],0.931
same,normalized growth,[7],0.962
same,normalized growth,[8],0.957
same,normalized growth,[9],0.941
same,normalized growth,[10],0.951
same,normalized growth,[11],0.967
same,normalized growth,[12],0.925
same,normalized growth,[4],0.975
same,normalized growth,[13],0.94
same,normalized growth,[14],0.965
same,normalized growth,[15],0.793
same,normalized growth,[16],0.961
same,normalized growth,[17],0.936
same,normalized growth,[18],0.951
same,normalized growth,[19],0.742
same,normalized growth,[20],0.677
same,normalized growth,[21],0.876
same,normalized growth,[22],0.917
same,normalized growth,[23],0.937
same,normalized growth,[24],0.97
same,normalized growth,[25],0.942
same,normalized growth,[26],0.958
same,normalized growth,[27],0.7
same,normalized growth,[28],0.774
same,normalized growth,[29],0.473 (active)
same,normalized growth,[5],0.318 (active)
same,normalized growth,[30],0.479 (active)
same,normalized growth,[31],0.781
same,normalized growth,[32],0.792
same,normalized growth,[33],0.935
same,normalized growth,[34],0.838
same,normalized growth,[35],0.929
same,normalized growth,[36],0.703
same,normalized growth,[37],0.966
same,normalized growth,[38],0.418 (active)
same,normalized growth,[39],0.587
same,normalized growth,[40],0.897
same,normalized growth,[41],0.779
same,normalized growth,[42],0.834
same,normalized growth,[43],0.955
same,normalized growth,[44],0.937
same,normalized growth,[45],0.848 (active)
same,normalized growth,[46],0.779
same,normalized growth,[47],0.799
same,normalized growth,[48],0.879
same,normalized growth,[49],0.938
same,normalized growth,[50],0.882
same,normalized growth,[51],0.919
same,normalized growth,[52],0.954
same,normalized growth,[53],0.783
same,normalized growth,[54],0.962
same,normalized growth,[55],0.778
same,normalized growth,[56],0.949
same,normalized growth,[57],0.935
same,normalized growth,[58],0.557 (active)
same,normalized growth,[59],0.951
same,normalized growth,[60],0.851
same,normalized growth,[61],0.607 (active)
same,normalized growth,"locus YOR119C, strain RIO1, stronger effect = lower value",0.922
same,normalized growth,[62],0.965
same,normalized growth,[63],0.732
same,normalized growth,[64],0.552 (active)
same,normalized growth,[65],0.813
same,normalized growth,[66],0.971
same,normalized growth,[67],0.83 (active)
same,normalized growth,[68],0.956
same,normalized growth,[69],0.956
same,normalized growth,[70],0.93
same,normalized growth,[71],0.96
same,normalized growth,[72],0.931
